The full ranking holds about 33,000 sequences; the median of “E-score (-0.5 to 0.5)” is about -0.021, and the highest 2% start at about 0.32. This excerpt belongs to a sample that is enriched for the highest values.
target: T1, Zap1 (UniProt P47043); test: PBM E-score (8-mer binding enrichment) (E-score (-0.5 to 0.5)); higher = stronger / more preferred TF binding; conditions: protein concentration: 200 nM; construct: GST-full length
T1 sequence: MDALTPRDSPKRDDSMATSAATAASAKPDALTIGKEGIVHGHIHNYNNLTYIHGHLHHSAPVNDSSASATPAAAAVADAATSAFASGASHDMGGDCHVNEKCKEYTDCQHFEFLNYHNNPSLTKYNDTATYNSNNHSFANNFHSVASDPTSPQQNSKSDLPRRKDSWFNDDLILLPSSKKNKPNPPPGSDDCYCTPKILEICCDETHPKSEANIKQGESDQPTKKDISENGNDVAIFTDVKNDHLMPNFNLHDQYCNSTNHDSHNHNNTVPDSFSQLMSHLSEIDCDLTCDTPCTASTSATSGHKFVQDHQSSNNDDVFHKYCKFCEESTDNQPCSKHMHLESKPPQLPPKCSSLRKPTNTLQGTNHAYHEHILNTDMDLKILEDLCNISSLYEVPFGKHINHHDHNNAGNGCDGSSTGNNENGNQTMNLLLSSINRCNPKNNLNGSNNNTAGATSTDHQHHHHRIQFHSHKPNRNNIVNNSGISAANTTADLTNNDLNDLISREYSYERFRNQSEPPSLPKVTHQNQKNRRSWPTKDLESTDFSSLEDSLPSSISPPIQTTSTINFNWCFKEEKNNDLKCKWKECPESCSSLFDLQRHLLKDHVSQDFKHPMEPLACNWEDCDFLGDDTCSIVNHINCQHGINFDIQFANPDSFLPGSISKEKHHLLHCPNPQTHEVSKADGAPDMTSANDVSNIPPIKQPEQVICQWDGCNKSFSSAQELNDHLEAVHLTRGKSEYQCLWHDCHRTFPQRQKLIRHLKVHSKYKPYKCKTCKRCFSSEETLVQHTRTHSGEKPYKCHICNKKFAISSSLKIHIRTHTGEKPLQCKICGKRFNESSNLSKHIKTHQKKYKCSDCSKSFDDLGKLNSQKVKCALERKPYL
Description: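 Universal 'all 10-mer' protein binding microarrays (Agilent AMADID 015681) probed with GST-tagged S. cerevisiae TFs (full-length or DBD) made by in vitro transcription/translation (PURExpress), about 100-200 nM. Bound TF was detected with fluorescent anti-GST. Each ungapped 8-mer (which stands for itself and its reverse complement) is scored by the PBM enrichment score (E-score), a modified Wilcoxon-Mann-Whitney statistic from -0.5 to +0.5, computed with the Universal PBM Analysis Suite. Scale: above 0.35 generally sequence-specific binding.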

Sequence | PBM E-score
AGAAGTCT | -0.257
CTACCCCA | 0.139
AAGACCCC | 0.323
ACCCTAAG | 0.457
ACCCACCA | 0.177
ATTTCTCG | 0.176
CCTGGGGA | -0.183
ATGGGGTG | 0.143
CCAACTGC | -0.165
AATACCCG | 0.177
CGCTTAGC | -0.239
CGTGGAGA | -0.239
GATACCAC | 0.183
ACAACCCT | 0.443
AAGTGGCC | 0.0931
GATTCTAA | -0.0858
GACCTCTA | 0.318
AAGGTAAG | 0.0248
CCTATAGG | 0.346
ACCCTAGA | 0.359
CAAAGTGC | -0.0833
GTCCCCCA | -0.185
AACCACCC | 0.353
CAGGTACC | 0.415
AGGTACTA | 0.29

Sequence | PBM E-score
ACCCTGAA | 0.399
AGAAACTA | -0.0549
CATGACCA | 0.284
AGACGGGC | -0.112
CGAACCTA | 0.00467
ACCCTTGA | 0.383
ACCTCGAG | 0.349
GCTAAAAC | 0.0736
CAACCGTA | 0.0143
AACTGCCG | -0.0311
TGCGCACA | -0.037
AAGGTCGT | 0.334
ACGGTAAT | 0.139
ACGTCGTA | -0.287
ATTCACTA | 0.0664
GGGTAAAC | 0.194
CACATAGC | -0.136
CAACCCTG | 0.419
CAACCTTG | 0.332
ATCTGTCC | -0.318
GACAACCA | 0.252
ATTACCTC | 0.32
CGCTGATA | -0.172
AGCAGCCT | -0.168
ACTAGCTG | -0.214

Sequence | PBM E-score
TATAACAA | 0.291
GACCCGAA | 0.175
CTAGTCTA | -0.0327
CCCTGCGA | 0.0758
AGGTTGTC | 0.242
ACGTAGGA | -0.12
ACAAAGGT | 0.352
AGTGACCA | 0.247
GTGGTTGA | 0.0163
CAGGTTCG | -0.158
ACGCATTA | 0.12
GGGGTTAA | 0.403
TACCTTGA | 0.337
GCCCACCA | -0.217
GAAGGGAA | -0.194
CCCCTTTA | -0.00689
ACGGGGTC | 0.218
AAATCACT | 0.0213
AACCTGTA | 0.324
AGCCTGAG | -0.0458
CCTTGACG | 0.115
CTGAATGA | 0.0581
CGCAACCG | 0.281
CGTGAGGA | -0.201
AGGTTATC | 0.463

Sequence | PBM E-score
AAAACCGT | 0.173
GTCGTAAC | 0.256
GTAGCACA | 0.017
ACAACCGC | 0.285
AGGCTGTC | -0.202
CGTCTCTA | -0.19
CTTGCGAA | 0.139
CTACCCGC | 0.244
AACCCATT | 0.276
AACCCTCC | 0.185
GCGGTTCC | 0.217
CGTCCATA | 0.125
ATGGTTTA | 0.191
AGATAACT | -0.118
CCTGCTCG | -0.0742
GCAGGGTA | 0.373
AACCAGAT | 0.142
CGCTTTAG | -0.136
ACCTCAAG | 0.251
CTGACCTC | 0.194
TGACAAAA | 0.152
AAGGTTCT | 0.327
GGCGGTCA | 0.12
AGAACCCT | 0.321
GTGGTAAC | 0.36

Sequence | PBM E-score
GGGTCCAC | -0.0924
ACCCTGTA | 0.353
ACTTCTCT | -0.0321
ACCTTTGG | 0.236
ATATAACG | 0.183
AGTAACAA | 0.161
GACAACTC | -0.0129
AACCTTGA | 0.429
AGATACCA | 0.137
ACGGTATG | -0.0688
AACACCTA | 0.0163
CTCAGCAG | -0.129
GCGTGACA | -0.136
ACAGCAAC | -0.00827
CTCAACCC | 0.201
GACTGAAC | -0.199
GCATTAGC | -0.151
ATGAGGAC | -0.0846
TGCCCTAA | -0.171
AGAACCAC | 0.285
ACGGTTAA | 0.258
CCCACCCC | 0.149
CACCAGGA | 0.0532
AGCAGGGG | -0.0612
GCCGGTCA | 0.0353

Sequence | PBM E-score
AAACCCTC | 0.175
AAGCGTTA | -0.0244
GGCAACCA | 0.116
ATCGAACG | -0.183
ATAGGTTG | 0.16
AACCTTCC | 0.21
AGAGGTCG | 0.304
ACCTCGTG | 0.348
GAGCGTGC | -0.173
ATCCTGAG | -0.0542
GTTACCAA | 0.362
CCTAGAGG | 0.366
CGGAACCC | 0.326
TGGTAACA | 0.0812
CATCAATA | 0.0615
CAGGGTAG | 0.306
CGGAGTAG | -0.149
AAGGTTAC | 0.475
ATGGTGCA | 0.0684
AACCACTA | 0.369
AAGCTTTC | 0.0356
AGGTTAGG | 0.348
GGGGTACA | 0.249
CATAGATC | -0.0935
GAGTTAAC | 0.00603

Sequence | PBM E-score
TACCTCTA | 0.347
ACGTTGGG | -0.01
ACGAAGGA | -0.166
ATTAATAG | 0.195
CGGTCACG | 0.203
AATTAATT | 0.0914
AGTAACGG | 0.126
TACCCAGA | 0.265
CGCTACCC | 0.302
CATAACCG | 0.395
AGGGTACC | 0.461
ACCCTCTC | 0.121
AAAACCCC | 0.276
CGGCTAGA | -0.178
AACCAAGT | 0.271
CTTGGTTA | 0.334
AAACGTAG | -0.0378
GAAGGGTC | 0.211
TACCCCTA | 0.366
GTTAACCA | 0.338
ACCCCCTA | -0.354
ATTTAGCA | 0.0848
AGTACCAC | 0.208
CGTCACGA | -0.0348
TCCACGAA | 0.111

Sequence | PBM E-score
GATACTCA | -0.029
CATACAGC | -0.249
AGGGTAAT | 0.38
AAACCACA | 0.184
AACCCCGT | 0.277
AGGGTACG | 0.296
GAGACAAA | -0.173
ACTCACCC | -0.0932
CACCCTTA | 0.269
GATCATTA | 0.0548
AGGCTTTG | -0.027
AATAGACG | -0.163
CTGTTATA | 0.115
ACGCAAAA | -0.024
ACCTTGCG | 0.284
CCGCGCGC | 0.0679
GAGGTTAA | 0.429
ACCTTGAC | 0.266
ACAGGTTC | -0.12
ACCCTTAA | 0.443
ATGAATGG | 0.203
CGCGTCGC | -0.204
AATAACGT | 0.0381
CACTAGAG | 0.0544
CACTTTAC | 0.0657

Sequence | PBM E-score
AAGGTCAT | 0.444
CTTATAAC | 0.302
AGGATCTG | -0.242
AAACCCTA | 0.423
AGAGGCCG | -0.144
AATGTCGT | -0.0154
AAACCCCT | 0.188
TCCCATAA | 0.182
CCACAAGC | 0.0428
GAATGACA | -0.0394
CGCGGTTC | 0.181
ATAGGTGA | 0.0727
CAAATTCC | -0.00509
ACGTCTGC | -0.272
AGGTAACG | 0.19
AAGGTTTG | 0.176
AAGTTACA | 0.169
AAAAGGGT | 0.386
GATAACCC | 0.47
